{"source": "paper PMC7826789", "about": "(International Journal of Molecular Sciences, 2021);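 further: KINOMEscan scanMAX binding as percent activity remaining versus control; lower means stronger binding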", "data": [{"test_system": "T1, ASK2", "T1 construct": "gene MAP3K6", "conditions": "Compound Concentration (nM):1000", "units": {"Percent Control": "%"}, "values": [{"smiles": "Cl.O=C(Nc1ccc(Oc2ccc3[nH]c(NC(=O)c4ccco4)nc3c2)cc1)Nc1cc(C(F)(F)F)ccc1F", "note": "[GW683134A]", "Percent Control": 93}, {"smiles": "O=C(Nc1n[nH]c2nc(-c3ccc(O)cc3)c(Br)cc12)C1CC1", "note": "[SB-725317]", "Percent Control": 100}, {"smiles": "COc1cc2ncnc(Nc3ccc4c(cnn4Cc4ccccc4)c3)c2cc1OC.Cl", "note": "[GW282449A]", "Percent Control": 74}, {"smiles": "CN(C)CCNC(=O)Nc1ccc(N(C)c2ccnc(Nc3ccc(CS(C)(=O)=O)cc3)n2)cc1.Cl", "note": "[GW830900A]", "Percent Control": 80}, {"smiles": "CC1=C(C(=O)Nc2ccc3[nH]ncc3c2)C(c2ccc(Cl)c(Cl)c2)CC(=O)N1", "note": "(stereo not drawn) [GSK299115A]", "Percent Control": 82}, {"smiles": "COc1ccc(COc2ccc(Cc3cnc(N)nc3N)cc2OC)cc1", "note": "[GW632580X]", "Percent Control": 85}, {"smiles": "CCS(=O)(=O)c1ccc(OC)c(Nc2ncc(-c3cccc(F)c3)o2)c1", "note": "[GW621970X]", "Percent Control": 75}, {"smiles": "COc1cc(/C=N/Nc2ncnc3[nH]ncc23)ccc1O", "note": "[GW578748X]", "Percent Control": 75}, {"smiles": "C/C(Nc1ccc(S(N)(=O)=O)cc1)=C1/C(=O)Nc2ccccc21", "note": "[GW335962X]", "Percent Control": 69}, {"smiles": "CN1CCN(C(=O)c2ccc(NC(=O)Nc3ccc(N(C)c4ccnc(Nc5ccc(CS(C)(=O)=O)cc5)n4)cc3)cc2)CC1.Cl", "note": "[GW830263A]", "Percent Control": 67}, {"smiles": "CC1=C(C(=O)Nc2ccc3[nH]ncc3c2)C(c2ccc3ccccc3c2)CC(=O)N1", "note": "(stereo not drawn) [GSK270822A]", "Percent Control": 84}, {"smiles": "COc1ccc2cc(-c3c(-c4ccncc4)nc(-c4ccc(S(C)(=O)=O)cc4C)n3C)ccc2c1", "note": "[SB-633825]", "Percent Control": 74}, {"smiles": "COc1ccccc1-c1cc(/C=C2\\C(=O)Nc3ncc(Br)cc32)cc(Br)c1O", "note": "[GW442130X]", "Percent Control": 100}, {"smiles": "NS(=O)(=O)c1ccc(N/N=C2\\C(=O)Nc3ccc(C(=O)NCc4ccncc4)cc32)cc1", "note": "[GW300657X]", "Percent Control": 70}, {"smiles": "Cl.O=C(O[C@H]1CN[C@H](C#Cc2cc3ncnc(Nc4ccc5c(cnn5Cc5ccccc5)c4)c3s2)C1)N1CCOCC1", "note": "[GSK200398A]", "Percent Control": 88}, {"smiles": "Cl.O=S1CCN(Cc2ccc(-c3ccc4ncnc(Nc5ccc(OCc6ccccc6)c(F)c5)c4c3)o2)CC1", "note": "[GW576924A]", "Percent Control": 69}, {"smiles": "Cl.c1ccc(Cc2nc3ccc(Nc4ncnc5ccccc45)cc3[nH]2)cc1", "note": "[GR269666A]", "Percent Control": 77}, {"smiles": "COc1cccc(-c2c[nH]c3c(N/N=C/c4ccncc4)ncnc23)c1", "note": "[GW814408X]", "Percent Control": 100}, {"smiles": "Cl.O=C(Nc1ccc(Oc2ccc3[nH]c(NC(=O)c4ccccc4)nc3c2)cc1)Nc1cc(C(F)(F)F)ccc1F", "note": "[GW709042A]", "Percent Control": 80}, {"smiles": "CCn1c(-c2nonc2N)nc2c(C#CC(C)(C)O)nc(OCCNC)cc21.Cl", "note": "[GSK949675]", "Percent Control": 100}, {"smiles": "CN(C)c1cc2c(Nc3ccc4c(cnn4Cc4ccccc4)c3)ncnc2cn1", "note": "[GW282974X]", "Percent Control": 73}, {"smiles": "C[C@@H](Oc1cc(-n2cnc3ccc(OC4CCN(C)CC4)cc32)sc1C(N)=O)c1ccccc1Cl", "note": "[GSK579289A]", "Percent Control": 66}, {"smiles": "CCc1ccc(Oc2nccc(-c3c(-c4ccc(F)cc4)ncn3C3CCNCC3)n2)cc1", "note": "[SB-242719]", "Percent Control": 66}, {"smiles": "NS(=O)(=O)c1ccc(N/N=C2\\C(=O)Nc3ccc(-c4cnco4)cc32)cc1", "note": "[GW276655]", "Percent Control": 85}, {"smiles": "COc1cc(C)c(N(C)C(=O)CN(C)C)cc1Nc1nc(Nc2cccc(F)c2C(N)=O)c2cc[nH]c2n1", "note": "[GSK2219385]", "Percent Control": 70}, {"smiles": "COc1ccc2[nH]c3c4[nH]c5ccc(OC)cc5c4c4c(c3c2c1)C(=O)NC4=O", "note": "[GW296115X]", "Percent Control": 86}, {"smiles": "COc1cc(C=NNc2ncnc3c2cnn3-c2ccccc2)ccc1O", "note": "[GW513184X]", "Percent Control": 100}, {"smiles": "NS(=O)(=O)c1ccc(N/N=C2\\C(=O)Nc3ccc(Cl)cc32)cc1", "note": "[GW280670X]", "Percent Control": 91}, {"smiles": "COc1cc(N2CCN(C(C)C)CC2)ccc1Nc1nc(Nc2ccc(F)cc2C(=O)NC[C@@H](O)CO)c2cc[nH]c2n1", "note": "[GSK1392956A]", "Percent Control": 73}, {"smiles": "Cc1cc(O)cc(C)c1/C=C/c1cncc(C(N)=O)c1", "note": "[GW435821X]", "Percent Control": 79}, {"smiles": "COC(=O)Nc1nc2ccc(Oc3ccc(NC(=O)Nc4cc(C(F)(F)F)ccc4F)cc3)cc2s1.Cl", "note": "[GW693917A]", "Percent Control": 64}, {"smiles": "CC(C)COC(=O)c1ccc2c(c1)/C(=C/Nc1ccc(S(N)(=O)=O)cc1)C(=O)N2", "note": "[GW416981X]", "Percent Control": 85}, {"smiles": "CCS(=O)(=O)c1ccc(OC)c(Nc2ncc(-c3cccc(OC)c3)o2)c1", "note": "[GW580509X]", "Percent Control": 85}, {"smiles": "COc1cccc(-n2ncc3c(N/N=C/c4ccncc4)ncnc32)c1", "note": "[GW784752X]", "Percent Control": 62}, {"smiles": "COc1ccc2c(-c3ccnc(Nc4cccc(OC(F)(F)F)c4)n3)cnn2n1", "note": "[GW810372X]", "Percent Control": 78}, {"smiles": "O=C1Nc2ccc(C(=O)c3ccco3)cc2C1=Cc1cc(Cl)c(O)c(Cl)c1", "note": "[GW406108X]", "Percent Control": 72}]}]}
